Laboratory results as given in PubChem BioAssay AID1117319 (Southern Research Institute, 2015).
In all, about 260,000 compounds went through this assay and about 1,500 (0.58%) were called active. About 5% were inconclusive and are not listed.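 The calls were made as follows: active = inhibition above a set limit at one or more doses, reproduced on every date tested; inconclusive = results disagree between test dates, or hit never tested in dose response; inactive = the rest.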 Not all results are given here. Measured potencies and affinities stand elsewhere.

Each compound was assayed against Virion infectivity factor (Human immunodeficiency virus type 1 group M subtype B (isolate BH10)) + Virion infectivity factor (Human immunodeficiency virus type 1 group M subtype B (isolate BRU/LAI)) + Virion infectivity factor (Human immunodeficiency virus type 1 group M subtype B (isolate PCV12)) + Virion infectivity factor (Human immunodeficiency virus type 1 group M subtype B (isolate HXB2)) + DNA dC->dU-editing enzyme APOBEC-3G (Homo sapiens) (UniProt P69720+P69721+P69722+P69723+Q9HC16) (assay: HIV-1 Vif–A3G interaction blockers – biochemical, TR-FRET, GST-Vif 1-94, biotin-A3G peptide, dose response retest, primary screen (AID 1117319;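 also: Vif residues 1-94 fused to GST binding biotinylated APOBEC3G peptide 110-148; 0% = full assay without inhibitor and 100% = GST in place of GST-Vif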)). Conditions: TR-FRET GST-Vif / biotin-A3G peptide binding; stronger effect = higher value.

Row | SMILES | inhibition
1 | CC1=CC(C)(C)N2C(=O)C3(C(C#N)=C(N)Oc4cc(O)ccc43)c3cccc1c32 (stereo unspecified) | 4.05% (inactive)
2 | COc1cc(N=C2C(=O)N3c4c(cccc42)C(C)=CC3(C)C)cc(OC)c1 | -3.94% (inactive)
3 | CN(C)c1oc(-c2ccco2)nc1S(=O)(=O)c1ccc(Br)cc1 | 10.3% (inactive)
4 | O=C(Nc1ccc(Br)cn1)c1cccc(C(=O)Nc2ccc(Br)cn2)c1 | -16% (inactive)
5 | CC(C)CNC(=O)c1coc(=O)c(Br)c1 | 12.1% (inactive)
6 | COc1ccccc1NC(=O)c1coc(=O)c(Br)c1 | 13.2% (inactive)
7 | O=C(NCCc1ccc(F)cc1)c1coc(=O)c(Br)c1 | -6.83% (inactive)
8 | O=C(Nc1ccc(Br)cn1)c1ccc2ccccc2c1 | -12.4% (inactive)
9 | Cc1cc(NC(=O)c2coc(=O)c(Br)c2)ccc1C(C)C | 10.6% (inactive)
10 | CCCN(CC(=O)Nc1ccccc1OC)C(=O)c1ccc2[nH]c3c(c2c1)CC(C)CC3 (stereo unspecified) | 2.48% (inactive)
11 | C[C@@H]1NC(=O)[C@H](CC(N)=O)NC(=O)c2cc([N+](=O)[O-])cc(I)c2OCC[C@@H](C(=O)NC(CC(=O)O)C(N)=O)NC1=O (stereo partly specified) | 10.6% (inactive)
12 | Cc1csc(SC(C)C(=O)Nc2ccccc2C)n1 (stereo unspecified) | -12.6% (inactive)
13 | Cc1ccc(C2=NC(C)(C)N=C2SCC(=O)Nc2ccc(Cl)cc2)cc1 | 2.26% (inactive)
14 | O=C(NC(=S)Nc1cc(-c2nc3ccccc3[nH]2)ccc1Cl)c1ccc2c(c1)OCO2 | 6.14% (inactive)
15 | C[C@H]1CN([C@@H](C)CO)C(=O)CCCn2nncc2CO[C@@H]1CN(C)Cc1ccc(Cl)c(Cl)c1 | -0.91% (inactive)
16 | CCN(CC)c1ccc(/C=N/NS(=O)(=O)c2ccc(CNC(C)=O)cc2)cc1 | -3.65% (inactive)
17 | COc1cccc(OCc2cc(/C=N/NC(=O)c3ccn[nH]3)ccc2OC)c1 | 0.65% (inactive)
18 | COC(=O)C1=C(N)N(c2ccc(F)cc2)C2=C(C(=O)CCC2)C1c1ccc2c(c1)OCO2 (stereo unspecified) | -32.1% (inactive)
19 | Cn1c(SCCOc2ccc(F)cc2)nnc1-c1ccncc1 | -1.32% (inactive)
20 | Cn1c(SCCOc2ccc(Cl)cc2)nnc1-c1ccncc1 | 3.6% (inactive)
21 | CCOc1ccc(C(=O)NCC2CCCO2)cc1OCC (stereo unspecified) | 1.97% (inactive)

Row | SMILES | inhibition
22 | CCOc1ccccc1NC(=S)NCC1CCCO1 (stereo unspecified) | -2.09% (inactive)
23 | CC(=O)c1c(C)[nH]c(C(=O)NCc2ccc(F)cc2)c1C | -3.52% (inactive)
24 | NC(=O)NC(=O)COC(=O)c1ccc(Cl)c(S(=O)(=O)N(Cc2ccccc2)c2ccc(Cl)cc2)c1 | -3.29% (inactive)
25 | Cc1cccc(Nc2nc(-c3cccs3)cs2)n1 | 8.51% (inactive)
26 | CCNc1c(C(=O)O)ccc2c1C(=O)c1ccccc1C2=O | 32.2% (inactive)
27 | O=C(O)c1ccc2c(c1Nc1ccccc1)C(=O)c1ccccc1C2=O | -2.59% (inactive)
28 | COc1ccc(C(=O)NC2CC2)cc1OC1CCN(Cc2ccccc2F)CC1 | -1.16% (inactive)
29 | Nc1nnnn1/N=C/c1cccc(O)c1 | 9.19% (inactive)
30 | O=C(CSc1nc(O)c(C2CCCCC2)c(=O)[nH]1)NCC1CCCO1 (stereo unspecified) | 14.4% (inactive)
31 | Cc1ccc(CNC(=O)C2CC(=O)N(c3ccc(OCC(=O)N4CCCC4)cc3)C2)cc1 (stereo unspecified) | -0.42% (inactive)
32 | O=C(c1ccc(Cl)cc1)c1cnc(-c2ccccc2)s1 | -2.61% (inactive)
33 | Cc1ccc(C=C2C=C(c3ccccc3)OC2=O)cc1 | 6.6% (inactive)
34 | O=C1OC(c2ccc(F)cc2)=C/C1=C\c1ccc(O)cc1 | -0.55% (inactive)
35 | C=CCN(C(=O)Nc1ccc(OC)cc1)c1nnc(-c2ccncc2)s1 | -4.12% (inactive)
36 | Cc1cc(NC(=O)CCl)n(-c2nc3ccccc3s2)n1 | -1.34% (inactive)
37 | CC(=O)Nc1cc(C)nn1-c1nc2ccccc2s1 | -19.4% (inactive)
38 | O=C1CSC(c2ccc(Cl)cc2)N1c1cccnc1 (stereo unspecified) | 3.17% (inactive)
39 | CCOC(=O)C1CCN(c2ncnc3c2cnn3-c2ccc(Cl)cc2)CC1 | -26.4% (inactive)
40 | CCOC(=O)C1CCCN(c2ncnc3c2cnn3-c2ccc(OC)cc2)C1 (stereo unspecified) | -2.45% (inactive)
41 | O=C(CSc1ccc(Cl)cc1)NNC(=O)c1ccco1 | 2.28% (inactive)
42 | O=C(CCSc1ccc(Cl)cc1)c1ccco1 | 2.25% (inactive)

Row | SMILES | inhibition
43 | COc1ccc(NS(=O)(=O)c2cccc(Cl)c2)cc1S(=O)(=O)N1CCCCC1 | 2.26% (inactive)
44 | COc1ccc(NS(=O)(=O)c2cc(Cl)ccc2Cl)cc1S(=O)(=O)N1CCCCC1 | 10.3% (inactive)
45 | Nc1nc(Cn2nnc(-c3ccccc3F)n2)nc(N2CCOCC2)n1 | -5.97% (inactive)
46 | COc1ccc(N=CC2=C(O)CCCC2=O)cc1 | 72.2% (inactive)
47 | CC1(C)CC(=O)C(C=Nc2ccc(O)cc2)=C(O)C1 | 21.5% (inactive)
48 | COC(=O)c1cccc(COC(=O)c2ccc(N(C)C)cc2)c1 | -1.93% (inactive)
49 | CC1CCCCN1C(=O)CSc1nc2ccccc2[nH]1 (stereo unspecified) | -5.81% (inactive)
50 | CCn1c(C)nc2cc(C(=O)N/N=C/c3ccccc3C)ccc21 | -5.98% (inactive)
51 | COc1ccc(O)c(/C=N/NC(=S)Nc2cccc(S(=O)(=O)N(C)C)c2)c1 | 12.6% (inactive)
52 | CCn1c(C)nc2cc(C(=O)N/N=C/c3ccccc3)ccc21 | 4.16% (inactive)
53 | Cc1cccc(N/N=C/c2ccncc2)c1 | 4.59% (inactive)
54 | CCOc1ccccc1/C=N/NC(=O)c1cccc(S(=O)(=O)N(CC)CC)c1 | -6.17% (inactive)
55 | Cc1cccc(N/N=C/c2ccccc2O)c1 | 0.12% (inactive)
56 | CN(C)S(=O)(=O)c1cccc(NC(=S)N/N=C/c2cc(Br)ccc2O)c1 | 9.46% (inactive)
57 | CCN(CC)S(=O)(=O)c1cccc(C(=O)N/N=C/c2cc(OC)c(O)c(OC)c2)c1 | 1.27% (inactive)
58 | CS/C(=N\S(=O)(=O)c1ccc(N)cc1)NS(=O)(=O)c1cccs1 | 4.67% (inactive)
59 | O=C(Nc1nnc(CCc2ccccc2)s1)c1ccco1 | -2.33% (inactive)
60 | CSc1nnc(-c2cccc(C)c2)n1N | -5.45% (inactive)
61 | CCOCCCn1c(=NC(=O)c2ccco2)c(C(=O)OCC)cc2c(=O)n3cccc(C)c3nc21 | 8.51% (inactive)
